CHRM1 antagonist: antagonists of human M1 muscarinic receptor. actives 1.3% (n = 360,000). P11229. CHO-K1 hM1, Fluo-8 calcium fluorescence, ACh EC80 antagonist. inhibition, % at 3 µM. AID 588852;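 active means percent inhibition above its own plate's cutoff, namely the mean of that plate's compound wells plus 3 SD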;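 further: peak over basal fluorescence ratio during 140 s after agonist addition; 0% = ACh EC80 plus DMSO and 100% = DMSO alone without agonist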
Target sequence (P11229 whole entry, looked up): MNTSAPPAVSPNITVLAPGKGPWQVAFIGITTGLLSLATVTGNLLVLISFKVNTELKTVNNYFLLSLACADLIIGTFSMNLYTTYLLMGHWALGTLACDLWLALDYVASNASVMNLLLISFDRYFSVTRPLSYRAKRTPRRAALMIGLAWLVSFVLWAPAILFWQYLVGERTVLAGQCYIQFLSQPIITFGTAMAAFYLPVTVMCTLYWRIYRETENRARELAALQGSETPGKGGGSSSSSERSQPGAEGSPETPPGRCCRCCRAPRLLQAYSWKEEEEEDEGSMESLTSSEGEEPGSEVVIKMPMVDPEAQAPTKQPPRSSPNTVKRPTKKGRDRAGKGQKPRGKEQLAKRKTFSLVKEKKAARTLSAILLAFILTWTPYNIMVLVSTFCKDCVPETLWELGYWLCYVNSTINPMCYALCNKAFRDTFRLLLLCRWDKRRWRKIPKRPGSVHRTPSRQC
M1 ag parental: counter-screen for M1 agonists: effect in parental CHO-K1 cells. Fluo-8 calcium fluorescence; scaled to maximal ATP response, vehicle zero. activation, % at 3 µM. actives 0.48% (n = 360,000); in the data active means activation above about 15%;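 further: untransfected CHO-K1 host cells lacking M1 receptor as counterscreen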
M1 PAM parental: counter-screen for M1 PAMs: effect in parental CHO-K1 cells; ATP EC20, Fluo-8 calcium fluorescence; 0% at ATP EC20, 100% at ATP max; AID 602247; actives 0.02% (n = 360,000); activation, % at 3 µM;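 active means activation above the run cutoff, the mean activation of all test compounds plus 3 SD, cut at about 40% in these data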;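 further: peak over basal fluorescence ratio in a 140 s read after ATP addition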
M1 PAM: potentiates human M1 receptor response to acetylcholine. P11229. activation, % at 3 µM. CHO-K1 hM1, Fluo-8 calcium fluorescence, ACh EC20; 0% = ACh EC20, 100% = maximal ACh. AID 588819. actives 0.088% (n = 360,000); in the data active means activation above about 19%, passing the limit was not always enough
CHO-K1 Ca antag: nonselective inhibitor or artifact in parental CHO-K1 cells. actives 0.6% (n = 360,000). ATP-induced calcium, Fluo-8 fluorescence. inhibition, % at 3 µM;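 active means inhibition above a per-plate cutoff, the plate's mean sample inhibition plus 3 SD, cut at about 24% in these data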;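 further: 0% = DMSO plus EC80 ATP and 100% = DMSO alone without ATP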
CHRM1 agonist: activates human CHRM1 receptor; activation, % at 3 µM; actives 0.33% (n = 360,000); CHO-K1 hM1, Fluo-8 calcium fluorescence, agonist mode; 0% DMSO, 100% acetylcholine EC100;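 active means activation above the run's mean compound activation plus 3 SD, cut at about 16% in these data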;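 further: peak over basal fluorescence ratio within a 140 s kinetic read after compound addition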
An asterisk follows results filed as active; . = no result given. In the library only some 2.4% were active in any assay of this set; here they are far more common.

SMILES | CHRM1 antagonist | M1 ag parental | M1 PAM parental | M1 PAM | CHO-K1 Ca antag | CHRM1 agonist
CCC(C)N(CCNC(=O)CC1Oc2ccccc2NC1=O)C1CCCCC1 (stereo not given) | 90* | 0 | 14 | -33 | -6 | -13
Cc1cc(C)cc(N(CCC#N)C(=O)COC(=O)C2CCN(c3ccc(C(F)(F)F)cn3)CC2)c1 | 30* | -1 | -7 | -16 | 6 | -7
Cc1cccn2c(=O)c(/C=C(\C#N)C(N)=O)c(N3CCN(Cc4ccc5c(c4)OCO5)CC3)nc12 | 70* | 1 | -2 | -27 | 10 | -8
Cc1c(C(N)=O)sc2ncn(CC(=O)NCCc3ccccc3)c(=O)c12 | -3 | 0 | 10 | 8 | -13 | -2
CCN(CC)C(=O)c1c(Cl)nc(C)c([N+](=O)[O-])c1C | -5 | 0 | 12 | 7 | 0 | -2
CCN1C(=O)/C(=C/N2CC(C)CC(C)C2)SC1=S (stereo not given) | -2 | 0 | 16 | 3 | -7 | -1
O=[N+]([O-])c1ccc(-c2cnc(SC(c3ccccc3)c3ccccc3)[nH]2)cc1 | 26* | 5 | 15 | -15 | 1 | -7
Cc1nc2ccccc2c2oc(C(=O)Nc3ccc(C(C)C)cc3)cc12 | 10 | 0 | -12 | 1 | 25* | -4
O=C(O)c1cccc2c1/C(=N/O)c1ccccc1-2 | -21 | 1 | 13 | 29* | -17 | 1
COC(=O)c1ccc(/C=N/OCC(=O)NC2CCCCCCC2)cc1 | -10 | 4 | 19 | 5 | -3 | -4
Cc1noc(C)c1CCC(=O)NC1CCCN(Cc2ccc(Cl)cc2)C1 (stereo not given) | 36* | -1 | -30 | -16 | 15 | -8
CCCOC1CCCN(C(=O)c2ccc(OC3CCN(Cc4ccccn4)CC3)cc2)C1 (stereo not given) | -12 | 1 | 0 | 5 | -1 | -6
O=C(CN1CCCCC1)NC1CCc2cc3c(cc21)CCC3 (stereo not given) | 1 | -1 | -30 | -1 | 27* | -8
NC(=O)c1ccsc1NC(=O)COC(=O)c1cnccn1 | -4 | 0 | -23 | 16 | 12 | 4
CCOC(=O)/C=C1\SCC(=O)N1CC(=O)NC(C)C | -14 | 0 | 8 | 1 | -1 | -2
O=C(Nc1ccc(Cl)c(Cl)c1)Nc1ccccc1O | 19 | 13 | -9 | -7 | 25* | 2
CCCC[C@@H]1CNCCN1CCc1cc(C(F)(F)F)cc(C(F)(F)F)c1 | 34* | 0 | 10 | -27 | -6 | -12
CC(C)(C)N(CC#CCC(O)(c1ccccc1)c1ccccc1)CCO | 13 | 1 | 16 | -14 | -11 | -8
CC(C)c1ccc2[nH]c3c(c2c1)CCC/C3=N\NC(=O)c1ccncc1 | 5 | -1 | -18 | 0 | 7 | -3
CCN(CC)CCOC(=O)C12CC3CC(CC(C3)C1)C2 | 41* | 1 | 8 | -21 | -8 | -5
O=S(=O)(/N=S1/CC=CCN1S(=O)(=O)c1ccccc1)c1ccccc1 (stereo not given) | -11 | 12 | 5 | 12 | 10 | 21*
COc1ccc(NS(=O)(=O)c2cccc(C(=O)N3CCN(C/C=C/c4ccccc4)CC3)c2)cc1 | 12 | 10 | 5 | -19 | -7 | -1
CCc1ccc(-c2nc(CSCC(=O)N3CCN(c4ccccn4)CC3)c(C)o2)cc1 | 14 | 6 | -7 | -10 | 29* | 0
Cc1ccc(NC(=S)Nc2ccc(OC(F)F)c(Cl)c2)cc1F | 24* | 12 | 0 | -19 | 6 | -3
CCOc1ccc(C(=O)NCC(=O)N2CCN(C/C=C/c3ccccc3)CC2)cc1OCC | 30* | 1 | 9 | -14 | -7 | 27*
SMILES | CHRM1 antagonist | M1 ag parental | M1 PAM parental | M1 PAM | CHO-K1 Ca antag | CHRM1 agonist
C=CC[C@H](CC(=O)NCCO)C(=O)N[C@H](COC(=O)[C@@H](CC=C)Cc1ccc(F)cc1)C(C)(C)C | 0 | 0 | 18 | -1 | -12 | -6
O=C(CSc1nnc2ccccn12)NNC(=O)c1cccc(Cl)c1 | 5 | 0 | -11 | -5 | 0 | -4
COc1cc(NC(=S)N2CCN(C/C=C/c3ccccc3)CC2)cc(OC)c1 | -7 | 2 | 18 | 9 | -12 | -9
Cc1cc(-c2ccc(C)c(S(=O)(=O)Nc3cc(C)on3)c2)on1 | -24 | 0 | 24 | 14 | -10 | -2
Cc1nn(-c2ccccc2)c(C)c1C(=O)OC(C)C(=O)NC1CCCCC1C (stereo not given) | 30* | 1 | -9 | -14 | 6 | 1
COc1cccc(NC(=O)Nc2nc(-c3ccc(OC)c(OC)c3)cs2)c1 | 31* | 11 | -27 | -13 | 18 | 3
O=C(Nc1nc2ccccc2s1)C1CCN(S(=O)(=O)c2cc([N+](=O)[O-])ccc2Cl)CC1 | 53* | 9 | -20 | -17 | 40* | -1
COc1cccc(CN(C)C(=O)c2cc(COc3ccc4ncccc4c3)on2)c1 | 50* | 19* | -11 | -19 | 44* | -2
CCCCn1c(N)c(N(CC(C)C)C(=O)C2=COCCO2)c(=O)[nH]c1=O | 1 | 0 | 15 | 3 | -3 | -1
COCCN(C(=O)COC(=O)C1CCC(C(C)(C)C)CC1)c1c(N)n(Cc2ccccc2)c(=O)[nH]c1=O (stereo not given) | -16 | 1 | 12 | 6 | -11 | -1
O=C(Nc1ccccc1)c1ccc(CN2CCc3ccccc3C2)cc1 | -6 | 7 | -13 | -11 | 24* | -13
CC(=O)Nc1cccc(NC(=O)CSc2nnc3ccc(-c4cccnc4)nn23)c1 | -6 | 0 | -9 | 0 | 2 | 2
COc1cc(OC)c(OC)cc1CN1CCCC(C(=O)c2ccc3c(c2)OCO3)C1 (stereo not given) | 6 | 0 | -2 | -13 | 3 | -10
COc1ccccc1-c1sc2ccccc2c1-c1cnc(N2CCOCC2)nc1 | . | 1 | 10 | . | -14 | .
COc1ccc(/C=C/CN2CCCC(CO)(Cc3cccc(Cl)c3)C2)cc1 (stereo not given) | 19 | 28* | 9 | -7 | -4 | 2
CCN(CC(=O)Nc1ccc(NC(C)=O)cc1)C(=O)c1cc(-c2ccccc2Cl)nc2ccccc12 | 41* | 8 | -5 | -16 | 3 | 0
Cc1cc2ncn(C3CC(=O)N(Cc4ccccc4)C3=O)c2cc1C (stereo not given) | 21 | 17* | -8 | -17 | -8 | 5
CC1CCN(S(=O)(=O)c2ccc(NC(=O)CCNC(=O)c3ccc(Cl)cc3)cc2)CC1 | 6 | 0 | -5 | -1 | -1 | -3
CN(C)CCCC1Sc2ccccc2Sc2ccccc21 (stereo not given) | 76* | 3 | 11 | -25 | 1 | -3
CC(C)Cc1ccc(C(=O)NCCOc2ccccc2)o1 | 8 | -1 | -5 | -5 | -11 | -4
CCCCc1nc2cc(C(=O)NCc3nccn3CC)ccc2o1 | 87* | 0 | 17 | -24 | -12 | -6

Screens as filed in PubChem.
